{
  "source": "PubChem BioAssay AID651820",
  "about": "(National Center for Advancing Translational Sciences (NCATS), 2012)",
  "note": "In all, about 340,000 compounds went through this assay and about 12,000 (3.5%) were called active. Roughly 18% stayed inconclusive and do not appear here. This excerpt belongs to a sample that is enriched for actives. The source holds several records for some structures; these can differ, active in one and inactive in another. A number with no mark means an inactive call. Calls come from the whole dose curve; as a rule, active = well fitted inhibition curve with a large enough effect; inconclusive = small, poorly fitted or top-dose-only effect, or another doubt; inactive = no such curve, though single readings can be large or run the other way. % is set by controls: 0 for no effect and ±100 for the full control effect; potency is the fitted concentration of half-maximal effect.",
  "data": [
    {"assay": "qHTS Assay for Inhibitors of Hepatitis C Virus (HCV)", "settings": "Huh7.5.1 HCVcc-Cre infection, luciferase reporter, 44 h; series mostly up to 41.8 µM; activity change, negative = inhibition: at the top concentration", "summary_of_the_method": "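A cell-based infection assay in which seeded cells (1,000 per well) receive test compound after 4 h, are inoculated with HCVcc-Cre at approximately 0.5 moi, and are incubated 44 h before luminescence detection.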", "values": [
      {"smiles": "C#CCNc1ccc(C(=O)OCC)cc1", "activity change, negative = inhibition": "20.7%"},
      {"smiles": "COc1cccc(NC(=O)CSc2nccn(-c3ccc4c(c3)OCCO4)c2=O)c1", "activity change, negative = inhibition": "-25.2%"},
      {"smiles": "CCN1CCN(CCNC(=O)c2ccc(/C=C3/Sc4ccccc4N(Cc4cccc(C)c4)C3=O)cc2)CC1", "Potency": "8.91 µM (active)"},
      {"smiles": "CC(=O)c1ccc2c(c1)c1ccccc1n2CC(C)C", "Potency": "2.51 µM (active)"},
      {"smiles": "Cc1cccc(-c2oc3ccc(-c4ccc5c(c4)OCO5)cc3c2C#Cc2cncn2C)c1", "activity change, negative = inhibition": "4.36%"},
      {"smiles": "CC(=O)Oc1cc2c(C(=O)NCCN3CCOCC3)c(C)oc2c2ccccc12", "Potency": "10 µM (active)"},
      {"smiles": "CCc1cccc(NC(=O)COC(=O)c2cc(=O)c3ccccc3o2)c1", "activity change, negative = inhibition": "0.189%"},
      {"smiles": "COc1cccc(/C(C)=N/Nc2ncc(Cl)cc2Cl)c1", "activity change, negative = inhibition": "-0.35%"},
      {"smiles": "CCOc1ccc(NC(=O)CSc2nncn2C)cc1", "activity change, negative = inhibition": "28.2%"},
      {"smiles": "Cc1ccc(COC(=O)CN2C(=O)NC3(CCCC3)C2=O)cc1", "activity change, negative = inhibition": "2.91%"},
      {"smiles": "CN(C)S(=O)(=O)c1cccc(NC(=O)COc2ccc3ccccc3c2)c1", "Potency": "22.4 µM (active)"},
      {"smiles": "O=C(CNC(=O)c1ccc(F)cc1)c1ccccc1", "activity change, negative = inhibition": "12.2%"},
      {"smiles": "Cc1cccc(OCC(=O)OCC(=O)Nc2ccc(Cl)cn2)c1", "activity change, negative = inhibition": "10.5%"},
      {"smiles": "COc1cccc(-c2cc3nc4c(c(N5CCC6(CC5)OCCO6)n3n2)CCCC4)c1", "Potency": "12.6 µM (active)"},
      {"smiles": "COC(=O)[C@]1(Cc2ccccc2)N[C@H](CN(C)S(=O)(=O)c2ccc(OC(F)(F)F)cc2)[C@@H]2C(=O)N(Cc3ccccc3)C(=O)[C@@H]21", "Potency": "7.08 µM (active)"},
      {"smiles": "COC(=O)Cc1ccc(OCC(=O)NC2CCCC2)cc1", "activity change, negative = inhibition": "4.31%"},
      {"smiles": "CCc1cc2c(NC3CCCC3)ncnc2s1", "Potency": "10 µM (active)"},
      {"smiles": "Cc1ccc(C)c(NC(=O)CN(C)C(=O)c2ccc3ncsc3c2)c1", "activity change, negative = inhibition": "36.6%"},
      {"smiles": "Cc1nn(-c2ccccc2)nc1C(=O)OCC(=O)N1CCCCC1C", "note": "(stereo unspecified)", "activity change, negative = inhibition": "-26.6%"},
      {"smiles": "COc1ccc(/C=C2/C(=O)N(c3ccccc3)N=C2C)c(OC)c1", "activity change, negative = inhibition": "19%"},
      {"smiles": "OCCN1CCN(c2nnc(-c3ccccc3)c3ccccc23)CC1", "activity change, negative = inhibition": "-0.988%"},
      {"smiles": "OC(COc1ccc(F)cc1Cl)CN1CCc2ccccc2C1", "note": "(stereo unspecified)", "activity change, negative = inhibition": "9.89%"},
      {"smiles": "CCc1cccc(NC(=S)N(CCN(C)C)C2CCN(C(C)C)CC2)c1", "Potency": "8.91 µM (active)"},
      {"smiles": "COC(=O)c1c(NC(=O)C2CC(C)=C(C)CC2C(=O)O)sc2c1CCCCC2", "note": "(stereo unspecified)", "activity change, negative = inhibition": "0.726%"},
      {"smiles": "CCOC(=O)CC1COCCN1C(=O)c1cc(COc2ccc(F)c(F)c2)on1", "note": "(stereo unspecified)", "activity change, negative = inhibition": "-11.4%"},
      {"smiles": "NC(CSC1(c2ccccc2)c2ccccc2-c2ccccc21)C(=O)O", "note": "(stereo unspecified)", "activity change, negative = inhibition": "7.2%"},
      {"smiles": "Cc1cc(C(=O)O)ccc1[N+](=O)[O-]", "activity change, negative = inhibition": "38.5%"},
      {"smiles": "CC(C)COc1ccc(C(=O)OCC(=O)NCCC2=CCCCC2)cc1", "activity change, negative = inhibition": "6.35%"},
      {"smiles": "OC(Cn1c2ccccc2c2ccccc21)C[n+]1ccccc1", "note": "(stereo unspecified)", "activity change, negative = inhibition": "-23.1%"},
      {"smiles": "CCCCCC(O)c1cccc(OCc2ccc3ccccc3n2)c1", "note": "(stereo unspecified)", "Potency": "14.1 µM (active)", "activity change, negative = inhibition": "0.332% [at 8.37 µM]"},
      {"smiles": "CCC1(CC)NC(=O)N(CC(=O)OCC(=O)c2cc(C)c(C)cc2C)C1=O", "activity change, negative = inhibition": "0.464%"},
      {"smiles": "Nc1c(C(=O)c2cccs2)sc2nsc(SCCN3CCCCC3)c12", "Potency": "10 µM (active)"},
      {"smiles": "CCCC(CNC(=O)COC(=O)C1=NNC(=O)CC1)c1ccc(Cl)cc1Cl", "note": "(stereo unspecified)", "activity change, negative = inhibition": "2.1%"},
      {"smiles": "Cc1cc(C(=O)OCC(=O)Nc2c(F)cccc2F)c(C)n1C1CC1", "activity change, negative = inhibition": "13.6%"},
      {"smiles": "COc1nc(NC2CCCCC2)nc(N2CCCCCC2)n1", "activity change, negative = inhibition": "-16.6%"},
      {"smiles": "CCn1nc(C(=O)NNC(=O)C2CSC3(C)CCC(=O)N23)c2ccccc2c1=O", "note": "(stereo unspecified)", "activity change, negative = inhibition": "-22.1%"},
      {"smiles": "CC(C)N(Cc1ccccc1)C(=O)COC(=O)c1ccccc1SCC(=O)N1CCCC1", "activity change, negative = inhibition": "-26.1%"},
      {"smiles": "O=C1C[C@@H]2c3c(cccc3CN1Cc1ccccc1)C[C@@H](O)[C@H]2O", "activity change, negative = inhibition": "9.7%"},
      {"smiles": "CC(=O)OC1CCC2(C)C(=CCC3C4CC(=O)N(O)C(=O)C4(C)CCC32)C1", "note": "(stereo unspecified)", "activity change, negative = inhibition": "11.9%"},
      {"smiles": "O=C(Nc1ccccn1)C1CCN(S(=O)(=O)c2ccccc2)CC1", "activity change, negative = inhibition": "-29.9%"},
      {"smiles": "Cc1cc(C(F)(F)F)nn1-c1nc(-c2ccco2)cc(C(F)(F)F)n1", "activity change, negative = inhibition": "-21.2%"},
      {"smiles": "CCc1noc(C)c1C(=O)N1CCCSC1=Nc1ccccc1OC", "activity change, negative = inhibition": "9.92% [at 8.37 µM]"},
      {"smiles": "CCCc1nc(NCc2ccc3c(c2)OCO3)c2nnn(Cc3ccccc3Cl)c2n1", "activity change, negative = inhibition": "9.92%"},
      {"smiles": "CC1CN(C(=O)c2ccc([N+](=O)[O-])s2)CC(C)O1", "note": "(stereo unspecified)", "activity change, negative = inhibition": "26.4%"},
      {"smiles": "Clc1cccc(-c2nc(NCC3CCCO3)c3ccccc3n2)c1", "note": "(stereo unspecified)", "activity change, negative = inhibition": "-57.3%"},
      {"smiles": "C/[N+]([O-])=C\\c1ccc([N+](=O)[O-])o1", "activity change, negative = inhibition": "-3.61%"},
      {"smiles": "c1ccc2sc(NN=C3CCCC3)nc2c1", "activity change, negative = inhibition": "-20.9%"},
      {"smiles": "Fc1ccccc1COc1cccc2cccnc12", "activity change, negative = inhibition": "-5.88%"},
      {"smiles": "Cc1ccc(C(=O)NCC(c2cccs2)N(C)C)cc1S(=O)(=O)N1CCOCC1", "note": "(stereo unspecified)", "activity change, negative = inhibition": "0.639%"},
      {"smiles": "NC(=O)C1(Nc2ccc([N+](=O)[O-])cc2)CCCC1", "activity change, negative = inhibition": "-3%"}
    ]}
  ]
}
